The values that follow come from the OligoGym collection.
Note: reference of the scale not given here.

The first experiment deals with TRPM3. Kind of experiment: pooled miR-30 sensor sort-seq; sequence = guide strand. The settings on record: shRNA.
The sequence TTGTCTTTCATATTGACCGAAT had a sensor-assay potency score (higher = more potent) of -0.665.

Take TTATTTTACCATCCTCTCGGGT: the sensor-assay potency score (higher = more potent) is -0.671.

TATTTTACCATCCTCTCGGGTC showed a sensor-assay potency score (higher = more potent) of -0.479.

TTTCTTGAGCTCATCATCGGTT gave a sensor-assay potency score (higher = more potent) of 0.21.

Sequence TTGTACAATTCCTCTAGTCTGG came in with a sensor-assay potency score (higher = more potent) of -0.181.

TTGTTCTTGAACTCCAAGCTGA came in with a sensor-assay potency score (higher = more potent) of -0.171.

Another experiment concerns the target TRPM6. The experiment is described as above. The settings on record: shRNA.
As for TAATTCTTCAACTCTTCTGAGG, the sensor-assay potency score (higher = more potent) is -0.79.

Turning to TGTTCTTTTGACTTCTTCCTTG, the sensor-assay potency score (higher = more potent) worked out at 0.00322.

Take TATGTTATCACAGAGTTCCTGG: the sensor-assay potency score (higher = more potent) was 0.658.

TATAGATCAATTTTTGAGCAGC: the sensor-assay potency score (higher = more potent) was -0.262.

As for TAAAACTATGACTCCTAGCGAA, the sensor-assay potency score (higher = more potent) is -0.766.

TAAATGTAACAGATGATCCAGT gave a sensor-assay potency score (higher = more potent) of 0.213.

In the case of TTGAGTAATTCTTCAACTCTTC, the sensor-assay potency score (higher = more potent) is -0.179.

As to TTGTATTGTAGAGCTCTTCCAG, the sensor-assay potency score (higher = more potent) was -0.0378.

For the sequence TAGAACTCATAGACTTTCCTGG, the sensor-assay potency score (higher = more potent) was 0.494.

Sequence TTGTTGTTGTTATACTTCCGGA registered a sensor-assay potency score (higher = more potent) of -0.714.

In turn, TAAGTGAGCAATAGGCTCGTGC registered a sensor-assay potency score (higher = more potent) of -0.42.

On to TTGAGTGTTGTGAGCTTGCTGA, for which the sensor-assay potency score (higher = more potent) is -0.408.
